Assay outcomes: PubChem BioAssay, Broad Institute
A selection: hits, their analogues and other compounds. The true share with any hit is near 8.1%.
MITF inh – blocks MITF activity; TRPM1 promoter luciferase, luminescence, 24 h; inhibition, % (concentration not given with the values); 0.28% of 37,000 active; in the data active = inhibition above about 85%; inconclusive = no clear call, values can overlap the other calls; inactive = below about 68%;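 also: human melanocyte line stably carrying TRPM1 promoter luciferase reporter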
PD-1 reversal – activators reversing PD-1 mediated T-cell inhibition. activation, % (no concentration beside the values). primary human CD4 T cells, PD-L1 beads, CellTiter-Glo 96 h. 29,000 tested, under 10 active; call rule not given here;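 also: 0% = median vehicle wells and 100% = positive control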
Shh pathway inh – blocks Sonic Hedgehog signaling | Shh-LIGHT2 Gli-luciferase reporter, 30 h | inhibition, % (no concentration beside the values) | 2.1% of 22,000 active | AID 2313;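 active = mean inhibition across valid replicates above about 65%, limit read from the data; inconclusive = mean under the limit, yet half or more replicates past it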;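 also: pathway switched on by Shh-conditioned medium diluted 1 in 25 in low serum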
NOMO-1 viab – STK33 inhibitor candidate reducing NOMO-1 cell viability; 7.5% of 37,000 active; NOMO-1 AML viability, CellTiter-Glo luminescence, 72 h; inhibition, % (test concentration not listed); AID 2330; in the data active = inhibition above about 80%; inconclusive = no clear call, values can overlap the other calls
Numbers without * were called inactive; ? = inconclusive; . = no result shown; ! = not confirmed by another sample.

SMILES | MITF inh | PD-1 reversal | Shh pathway inh | NOMO-1 viab
CC(=O)Nc1nc(C23CC4CC(CC(C4)C2)C3)cs1 | -19 | 0 | . | 4
O=C(CCCN1C(=O)c2ccccc2C1=O)Nc1ccc(Nc2ccccc2)cc1 | -43 | -9 | . | 102*
CSc1ccc2c(c1)C(N1CCN(C)CC1)Cc1ccccc1S2 (stereo unspecified) | -16 | -1 | 70* | 143*!
CCOC(=O)C1=C(CSc2ccc(Cl)cc2)NC(=O)NC1c1cc(C)ccc1C (stereo unspecified) | -30 | 1 | 48 | 115*
COC(=O)c1c(NC(=O)C2CC(=O)NN2Cc2ccccc2)sc2c1CCC(C)C2 (stereo unspecified) | 67 | -6 | . | 109*
Cc1ccc(S(=O)(=O)Nc2cccc3c2O[C@H](CN(C)Cc2ccc(C(=O)Nc4ccccc4N)cc2)[C@H](C)CN([C@H](C)CO)C3=O)cc1 | 31 | -1 | . | 129*
C[C@@H]1CN([C@@H](C)CO)C(=O)c2cccc(NC(=O)Nc3ccccc3)c2O[C@@H]1CN(C)Cc1ccc(C(F)(F)F)cc1 | -7 | 2 | 29 | ?
C[C@H](CO)N1C[C@H](C)[C@H](CN(C)S(=O)(=O)c2ccc(F)cc2)Oc2c(NC(=O)c3nc4ccccc4s3)cccc2C1=O | 58 | -7 | 9 | 108*
O=C(CC1(O)C(=O)Nc2ccc(Br)cc21)c1ccc(NS(=O)(=O)c2ccccc2)cc1 (stereo unspecified) | 14 | -1 | . | 25
O=C(CS(=O)c1ccc(C(F)(F)F)cc1[N+](=O)[O-])Oc1ccc(C2CCCCC2)cc1 (stereo unspecified) | -4 | -16 | . | 121*
CN1CCCCC1CCN1c2ccccc2Sc2ccc(S(C)=O)cc21 (stereo unspecified) | -9 | 7 | 40 | 20
C[C@H]1CN([C@@H](C)CO)C(=O)c2cccc(NC(=O)CCCCCC(=O)Nc3ccccc3N)c2O[C@@H]1CN(C)Cc1ccc(-c2ccccc2)cc1 | 26 | 0 | . | 134*
CC1CCc2c(sc3ncnc(SCC(=O)NCc4ccco4)c23)C1 (stereo unspecified) | -38 | -6 | . | 63
O=c1c2ccccc2c(C=Nc2cccc(C(F)(F)F)c2)c(O)n1-c1ccccc1 | -3 | -1 | 4 | 106*
O=C(/C=C/c1ccccc1)CC(O)CCc1ccccc1 (stereo unspecified) | -7 | 1 | -17 | 26
O=C(O)CCC(=O)c1ccc(-c2ccccc2)cc1 | -30 | . | -102 | 2
C[C@H]1CN([C@@H](C)CO)C(=O)c2cc(NC(=O)NC3CCCCC3)ccc2O[C@H]1CN(C)S(=O)(=O)c1cccs1 | -9 | 0 | . | 6
C[C@@H]1CN([C@H](C)CO)C(=O)c2cc(NS(=O)(=O)c3cccs3)ccc2O[C@@H]1CN(C)Cc1ccc(C(=O)Nc2ccccc2N)cc1 | 25 | -2 | . | 110*
C[C@@H]1CN([C@@H](C)CO)C(=O)c2cc(NC(=O)Nc3ccc4c(c3)OCO4)ccc2O[C@@H]1CN(C)C(=O)Nc1ccc(C(F)(F)F)cc1 | 33 | -3 | -16 | 93*
Cc1ccccc1NC(=O)CCCC(=O)O | -21 | 2 | . | -13
CCOc1cc(S(=O)(=O)NCc2ccco2)ccc1F | 3 | . | . | 19
C[C@@H]1CN([C@@H](C)CO)C(=O)c2cccc(NC(=O)C3CC3)c2O[C@H]1CN(C)Cc1ccc(C(=O)Nc2ccccc2N)cc1 | 17 | -1 | . | 73
C[C@@H]1CN([C@H](C)CO)C(=O)c2cccc(NC(=O)Nc3ccc(F)cc3)c2O[C@H]1CN(C)S(=O)(=O)c1ccc(Cl)cc1 | -6 | . | -7 | 12
CC(C)NC(=O)N(C)C[C@@H]1Oc2c(NC(=O)Nc3ccc(C(F)(F)F)cc3)cccc2C(=O)N([C@H](C)CO)C[C@@H]1C | 27 | -5 | 17 | 117*
C[C@@H]1CN([C@H](C)CO)C(=O)Cc2cc(NC(=O)Nc3ccc(F)cc3)ccc2O[C@@H]1CN(C)Cc1ccccc1 | 2 | 0 | 13 | 52
SMILES | MITF inh | PD-1 reversal | Shh pathway inh | NOMO-1 viab
COc1ccccc1NC(=O)CCc1nc(-c2ccc(Cl)cc2)no1 | 6 | -1 | . | -15
COc1ccc(CN(C)C[C@H]2OCCCC[C@@H](C)Oc3ccc(NS(=O)(=O)c4ccccc4)cc3C(=O)N([C@H](C)CO)C[C@@H]2C)cc1 | 7 | 0 | -24 | 52
COC(=O)c1cc(NC(=O)CSc2nc(Nc3ccccc3)nc(N3CCOCC3)n2)ccc1Cl | 3 | -6 | . | 117*
C[C@@H]1CCCCO[C@H](CN(C)S(=O)(=O)c2ccc(Cl)cc2)[C@@H](C)CN([C@H](C)CO)C(=O)c2cc(NS(=O)(=O)c3ccc(Cl)cc3)ccc2O1 | 36 | . | 14 | 20
C[C@H](CO)N1C[C@H](C)[C@H](CN(C)Cc2ccc(Oc3ccccc3)cc2)Oc2c(NC(=O)c3ccc(-c4nccs4)cc3)cccc2C1=O | -4 | -3 | 43 | 112*
C[C@@H]1CCCCO[C@@H](CN(C)Cc2ccc(C(=O)Nc3ccccc3N)cc2)[C@@H](C)CN([C@H](C)CO)C(=O)c2cc(NC(=O)Nc3ccccc3)ccc2O1 | -7 | 1 | . | ?
